The record followed here is PubChem BioAssay AID1851 (National Center for Advancing Translational Sciences (NCATS), 2009).

The structures appear in SMILES notation. Hit rate of the full screen: of about 16,000 compounds, about 5,800 (36%) were called active. Inconclusive results (about 23%) are left out. Some of the results follow. A number with no mark means an inactive call. The call rests on the fitted dose curve; in most records, active means well fitted curve in the direction sought with a large enough effect; inconclusive means small, poorly fitted or top-dose-only effect, or effect the other way; inactive means no such curve, though single readings can be large or run the other way.

For orientation: AC50 means the concentration at which the activity in the assay is half-maximal.
On the % scale 0 is the no-effect control and ±100 the full control effect.

Chain of Cytochrome P450 2C19 (Homo sapiens) (P33261 whole entry, looked up): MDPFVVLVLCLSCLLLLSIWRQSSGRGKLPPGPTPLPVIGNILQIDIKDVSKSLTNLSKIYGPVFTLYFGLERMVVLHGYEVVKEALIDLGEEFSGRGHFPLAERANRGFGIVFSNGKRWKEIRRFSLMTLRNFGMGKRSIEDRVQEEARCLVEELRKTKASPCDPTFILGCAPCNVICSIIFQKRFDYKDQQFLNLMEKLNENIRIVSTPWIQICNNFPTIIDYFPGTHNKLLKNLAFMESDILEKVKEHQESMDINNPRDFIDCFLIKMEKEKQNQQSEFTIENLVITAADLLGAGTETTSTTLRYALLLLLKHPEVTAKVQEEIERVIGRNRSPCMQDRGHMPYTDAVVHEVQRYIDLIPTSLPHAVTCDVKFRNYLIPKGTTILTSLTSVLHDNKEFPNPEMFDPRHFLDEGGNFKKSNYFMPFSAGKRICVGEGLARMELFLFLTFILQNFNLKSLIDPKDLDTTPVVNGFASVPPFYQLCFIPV

This assay addresses Cytochrome P450 2C19 (Homo sapiens) (UniProt P33261). As to the kind of experiment: Cytochrome panel assay with activity outcomes. The following applies: recombinant CYP, pro-luciferin dealkylation, luminescence, p450-cyp2c19; series mostly up to 57.1 µM.
For the compound `c1ccc2c(CSCc3cccc4ccccc34)cccc2c1`, the AC50 is 0.126 µM (active). On the same count and under the same terms, for `CC(=O)NCCNc1ncnc2ccc(-c3ccccc3C)cc12` the value was 20 µM (active); for `Cc1cc(C(=O)N[C@H](c2ccccc2)[C@@]2(C)C[C@@H]2[C@@H](C)C(=O)Nc2ccc3ccccc3c2)n(C)n1`, 15.8 µM (active). Regarding `[N-]=[N+]=NC[C@@H]1O[C@@H](n2cnc3c(N)ncnc32)[C@@H]2O[C@@H]21`, the activity, negative = inhibition was 18.5% [at 11.4 µM].

With `Cc1ccccc1/C=C\C1=NCCN1`, the AC50 entry is “inactive”. On the same count and under the same terms, then `COC(=O)C(NC(=O)c1ccccc1)=C1C=C(C)OC(C)=C1`, with “inactive”; and `Cc1cc(C)c2c(-n3cccc3)nn(CC#N)c2n1`, with 11.2 µM (active); and `C[C@@H](C(=O)Nc1ccc2ccccc2c1)[C@@H]1C[C@@]1(C)[C@@H](NC(=O)c1ccncc1Cl)c1ccccc1`, with “inactive”. As to `Cn1cccc1C(=O)N1CCC[C@@]2(CCN(c3ccncc3)C2)C1`, the AC50 was 6.31 µM (active).

As to `COC(=O)c1ccccc1NC(=O)C1CCN(C(=O)c2ccc(OC)cc2)CC1`, the concentration at half-maximal activity (AC50) is 14.1 µM (active). Still for that read-out and setting: for `CC(C)N1CCC(=NNC(=O)c2ccc(Br)o2)CC1` the value was “inactive”; for `CCN1CCc2nc(NC(=O)c3ccc4c(c3)OCCO4)sc2C1`, 15.8 µM (active). Regarding `Cc1ccc2[nH]c3c(c2c1)CN(C(=O)CN1c2ccc(F)cc2CCC1C)CC3` (stereo not given), the AC50 is 3.55 µM (active).

Consider `Cn1cnc2c(NCc3ccccc3)nc(NCCO)nc21`, for which the AC50 entry is “inactive”.

With `CCc1ccc(C(=O)CN(C#N)c2nc(C)cc(C)n2)cc1`, the AC50 is 10 µM (active). Turning to `CN(C)Cc1ccccc1-c1cncnc1NCc1cccnc1`, the AC50 entry was “inactive”. For `CC(Oc1ccc(-c2ccccc2)c(F)c1)c1ccn(S(=O)(=O)c2ccc(Cl)cc2)n1` (stereo not given), the half-maximal activity concentration (AC50) is 3.55 µM (active). Same read-out and setting: for `COc1ccc(N2CCN(C(=S)Nc3cc(C)cc(C)c3)CC2)cc1` the value was “inactive”; for `Cn1cccc1C(=O)N1CCC2(CCCN(Cc3ccc(C#N)cc3)C2)CC1`, “inactive”. For `Cc1nc(SCC(=O)Nc2ccc3c(c2)OCCO3)c2oc3ccccc3c2n1`, the half-maximal activity concentration (AC50) is 0.562 µM (active). On to `O=c1cc(-c2ccccc2)oc2cc(O)cc(O)c12`, for which the AC50 was 0.794 µM (active). Same read-out and setting: then `Cc1ccc(-c2csc(NC(=S)NC(=O)/C=C/c3ccco3)n2)cc1`, with “inactive”; and `CCN(CC)CCOC(=O)C(c1ccccc1)c1ccccc1`, with “inactive”; and `COCCNc1cc(-c2ccccc2CN(C)C)ncn1`, with “inactive”. The same measure, in the same setting: for `COc1cccc(-c2cncnc2NCCc2cnc[nH]2)c1` the value was 0.01 µM (active).
